Screening results from PubChem.
Only a selection was taken, and hits are over-represented in it overall.
Candida biofilm: kills Candida albicans biofilms; C. albicans biofilm + clotrimazole, Alamar Blue; inhibition, % at 6 µM; 85,000 compounds, 0.14% hits; AID 834;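 active = inhibition above 20%; inactive = inhibition below 20%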;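 also: preformed 24 hr biofilms exposed to compound for 48 hr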
HePTP inhibitor: inhibitors of human HePTP phosphatase. inhibition, % at 20 µM. P35236. recombinant HePTP phosphatase activity, OD absorbance. AID 521. 110,000 compounds, 0.64% hits; in the data active = inhibition above about 50%
DAT uptake mod: human DAT dopamine uptake with cocaine, either direction | Q01959 | LLC-PK1 hDAT cells, [14C]-dopamine uptake with cocaine IC80; actives deviate in either direction | B-score at 10 µM | 110,000 compounds, 1.3% hits;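 active = Z score or B-score, a plate-position-corrected score, falls beyond the plate's 99.7% confidence bounds, in either direction; inactive = both scores lie inside the 99.7% bounds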
TNAP act mid DEA: activators of human TNAP at intermediate phosphate acceptor; 64,000 tested, under 10 active; P05186; purified TNAP, CDP-star luminescence, 100 mM DEA, 30 min; stronger effect = higher value; scale: 0 levamisole-inhibited, 1 vehicle-only enzyme; activation factor at 20 µM;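 active = activation factor of at least 2 at 20 µM, relative to controls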
D1 mod: allosterically modulates the human D1 dopamine receptor. 58,000 compounds, 5.9% hits. B-score at 10 µM. AID 641. HEK293 D1, CRE-luciferase, dopamine EC30 potentiation; actives deviate in either direction. P21728;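 active = luminescence count or its row- and column-corrected plate score outside the 99.7% band of the plate's sample wells, on either side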
Target sequence (P21728 whole entry, looked up): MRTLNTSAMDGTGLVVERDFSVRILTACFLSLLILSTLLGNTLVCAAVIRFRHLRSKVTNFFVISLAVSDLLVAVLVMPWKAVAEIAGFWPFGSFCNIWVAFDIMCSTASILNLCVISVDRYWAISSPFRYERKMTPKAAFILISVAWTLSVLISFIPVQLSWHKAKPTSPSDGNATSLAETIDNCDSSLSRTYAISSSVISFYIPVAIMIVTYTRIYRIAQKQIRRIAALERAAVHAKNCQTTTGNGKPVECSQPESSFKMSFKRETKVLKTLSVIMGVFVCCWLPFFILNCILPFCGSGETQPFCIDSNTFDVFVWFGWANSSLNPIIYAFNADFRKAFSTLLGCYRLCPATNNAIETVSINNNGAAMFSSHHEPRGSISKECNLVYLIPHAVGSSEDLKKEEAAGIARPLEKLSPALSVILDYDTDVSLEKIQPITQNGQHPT
PLAP act: human PLAP activation | AID 696 | purified PLAP enzyme, luminescent substrate read-out; stronger effect = higher value | 96,000 compounds, 1.2% hits | activation fold at 20 µM | P05187; in the data active = activation fold above about 2
D1 PAM confirm: D1 receptor (human) allosteric modulation, confirmed | shares compounds with D1 mod | HEK293 D1 CRE-luciferase, dopamine EC30 potentiation; stronger effect = higher value | luminescence at 10 µM | 2,200 compounds, 88% hits;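 active = luminescence in either of two replicates above the same-plate mean plus 3 SD of the low-dose dopamine control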
D1 ag no DA: D1 (human) signaling in absence of dopamine. HEK293 D1 CRE-luciferase, luminescence, no dopamine; stronger effect = higher value. shares compounds with D1 mod. luminescence at 10 µM. 1,900 compounds, 0.8% hits; in the data active = luminescence above about 3900
Isoprot counter: alters isoproterenol CRE-luciferase response in HEK293 cells | shares compounds with D1 mod | HEK293 D1 CRE-luciferase, isoproterenol EC30 counter-screen; stronger effect = higher value | luminescence at 10 µM | 2,200 compounds, 63% hits;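 active = luminescence in either replicate above plate mean of wells with a partly effective reference agonist dose plus 3 SD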;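 also: isoproterenol raises cAMP through native beta-adrenoceptor Gs so signal bypasses D1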
Large screens that a line does not name were inactive (follow-up assays come after a bar, where shown).

c1ccc(COc2ccc(Oc3nc(N4CCCCC4)nc(N4CCOCC4)n3)nn2)cc1	D1 mod 9.2 | D1 PAM confirm 15844 | D1 ag no DA inactive | Isoprot counter 5164
CC(C)Oc1ccccc1C1CC(=O)Nc2cc3c(cc21)OCCO3 (stereo not drawn)	D1 mod 2.33 | D1 PAM confirm 10132 | D1 ag no DA inactive | Isoprot counter inactive
O=C(O)CCC(C(=O)O)N1C(=O)/C(=C\C(Cl)=C/c2ccc([N+](=O)[O-])cc2)SC1=S (stereo not drawn)	none (no result: Candida biofilm, DAT uptake mod, TNAP act mid DEA, D1 mod, PLAP act)
COc1ccc(C2=NOC(C(=O)Nc3ccc(C)cc3)C2)cc1OC (stereo not drawn)	D1 mod 21 | D1 PAM confirm 20008 | D1 ag no DA inactive | Isoprot counter 6560
COc1ccc(C2=NOC(C(=O)NCc3ccc(F)cc3)C2)cc1OC (stereo not drawn)	D1 mod 37 (no result: DAT uptake mod) | D1 PAM confirm 26920 | D1 ag no DA inactive | Isoprot counter 4436
CCOc1ccc(-c2[nH]ncc2-c2ccc(OC)c(OC)c2)c(O)c1	D1 mod 5.23, PLAP act 2.7 | D1 PAM confirm 13188 | D1 ag no DA inactive | Isoprot counter 3552
CCOc1ccc(-c2n[nH]c(C)c2Oc2ccc(OC)cc2)c(O)c1	none (no result: PLAP act)
COc1ccc(OCC(=O)Nc2ccc(F)c(Cl)c2)cc1	none (no result: Candida biofilm, DAT uptake mod, TNAP act mid DEA, D1 mod, PLAP act)
CCOc1cc(C2C(C(=O)OC)=C(C)N=C3SCCC(=O)N32)ccc1OC(C)=O (stereo not drawn)	D1 mod 5.1 | D1 PAM confirm 6516 | Isoprot counter 2496
COc1ccc(NC(=O)CSc2nc3ccccc3[nH]2)c(OC)c1	none (no result: Candida biofilm, DAT uptake mod, TNAP act mid DEA, D1 mod, PLAP act)
CCOC(=O)c1c(C)c(C(=O)Nc2cc(OC)ccc2OC)c(C)n1CC	D1 mod 3.1 | D1 PAM confirm 7504 | D1 ag no DA inactive | Isoprot counter 3508
COc1ccc(-c2nc(CCNC(=O)c3ccco3)cs2)cc1OC	D1 mod 24 | D1 PAM confirm 24816 | D1 ag no DA inactive | Isoprot counter 6984
Cc1cccc(N(C)C(=O)c2cc3cc4ccc(C)cc4nc3o2)c1	none
O=C(O)c1ccccc1C(=O)c1cc([N+](=O)[O-])ccc1Cl	none (no result: Candida biofilm, DAT uptake mod, TNAP act mid DEA, D1 mod, PLAP act)
NC(=O)c1oc2ccccc2c1NC(=O)c1ccc(F)cc1	D1 mod 4.5 (no result: Candida biofilm) | D1 PAM confirm 7528 | D1 ag no DA inactive | Isoprot counter inactive
Cc1cccc(C(=O)Nc2ccc(I)cc2Cl)c1	none (no result: Candida biofilm, DAT uptake mod, TNAP act mid DEA, D1 mod, PLAP act)
CCCCOc1ccc(N2C(=O)c3cccc4cccc(c34)C2=O)cc1	none (no result: Candida biofilm, DAT uptake mod, TNAP act mid DEA, D1 mod, PLAP act)
COc1ccc(Nc2nc(N)nc(SCc3nnc(C)s3)n2)cc1	D1 mod 5.7 | D1 PAM confirm 8828 | D1 ag no DA inactive | Isoprot counter 3464
CCOC(=O)c1oc2ccccc2c1NC(=O)CN1CCN(C)CC1	D1 mod 3.5 | D1 PAM confirm 8308 | D1 ag no DA inactive | Isoprot counter 3668
O=C(NCCc1c[nH]c2ccccc12)C1CCC(Cn2c(=S)[nH]c3ccccc3c2=O)CC1 (stereo not drawn)	none (no result: HePTP inhibitor, TNAP act mid DEA, D1 mod)
COc1ccc(-c2nc(CSCC(=O)N3CCc4ccccc43)c(C)o2)cc1OC	D1 mod 3.8 | D1 PAM confirm 11284 | D1 ag no DA inactive | Isoprot counter 4544
COc1ccc(C(=O)N2CCN(S(=O)(=O)c3ccc(C)cc3C)CC2)cc1OC	D1 mod 4.65 | D1 PAM confirm 10368 | D1 ag no DA inactive | Isoprot counter 4316
c1ccc(-c2nnc3ccc(N4CCC5(CC4)OCCO5)nn23)cc1	D1 mod 21 | D1 PAM confirm 16736 | D1 ag no DA inactive | Isoprot counter 5316
O=C1c2cccnc2C(=O)N1C1CCCCC1	none
N#Cc1c(NC(=O)C2c3ccccc3Oc3ccccc32)sc2c1CCCCC2	none (no result: Candida biofilm, DAT uptake mod, TNAP act mid DEA, D1 mod, PLAP act)
COC(=O)c1nc2n(n1)C(c1ccc(OC)c(OC)c1)C(C(=O)OC1CCCCC1)=C(C)N2 (stereo not drawn)	D1 mod 3.3 | D1 PAM confirm 7744 | Isoprot counter inactive
